Common to all, as to settings: concentration: 1 μM, replicates: in singlicate; n = 1
The test system of test [1] is MYLK.
Test [2] has as its system MYO3A.
For test [3], the system named is MYO3B.
Test [4] concerns T1, NDR1.
T1 construct: gene STK38

The subject of test [5] is NDR2.
In test [6] the test system is NEK10.
Test [7] deals with NEK11.
Test [8] concerns NEK1.
The test system of test [9] is NEK2.
For test [10], the system named is NEK3.
Test [11] has as its system NEK4.
In test [12] the test system is NEK5.
Test [13] relates to NEK6.
The subject of test [14] is NEK7.
Test [15] deals with NEK9.
Test [16] has as its system T2, NIK.
T2 construct: gene MAP3K14

Test [17] deals with T3, NIM1.
T3 construct: gene MGC42105

For test [18], the system named is NLK.
In test [19] the test system is T4, OSR1.
T4 construct: gene OXSR1

For test [20], the system named is PAK1.

Data on ten molecules can be found in paper PMC5540273 (PLoS ONE, 2017).
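Further: KINOMEscan kinase panel screen.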

For `COc1cccc(C2=C(Nc3cccc(C(=O)O)c3)C(=O)NC2=O)c1` [SB-390770], the “%Inh” value in [1] was 0%; in test [2] it was 0%; in test [3], 8%; in test [4], 0%; in test [5], 0%; in [6], 40%. Further, the “%Inh” value in test [7] is 36%; in test [8], 0%; in test [9] it was 0%; in test [10], 0%; in [11], 0%; in test [12] it was 14%. Further, the “%Inh” value is reported as 1% in [13]; 0% in test [14]; 9% in test [15]; 0% in [16]; 0% in test [17]; 8% in [18]. Further, the “%Inh” value is reported as 16% in test [19] and 0% in [20].

For `Nc1ncnc2c1ncn2-c1ccc(Cl)cc1` [AH2635], the “%Inh” value in test [1] is given as 0%; in test [2] it was 49%; in test [3], 0%; in test [4], 0%; in test [5], 31%; in test [6], 27%. Besides, the “%Inh” value in test [7] was 0%; in test [8], 0%; in test [9], 0%; in [10], 0%; in test [11], 0%; in [12] it was 12%. The “%Inh” value in test [13] is 0%; in test [14], 0%; in test [15] it was 0%; in test [16], 89%; in [17], 27%; in [18], 0%. The “%Inh” value in test [19] worked out at 0%; in test [20], 4%.

Consider `CCC(=O)c1c(-c2ccccc2)c2cc(Cl)ccc2c(=O)n1Cc1cc(S(C)(=O)=O)n(CC(F)F)n1`, for which the “%Inh” value in test [1] is 0%; in test [2], 0%; in [3] it was 0%; in [4], 3%; in test [5], 0%; in test [6] it was 5%. In addition, the “%Inh” value in test [7] is on record as 0%; in test [8] it was 0%; in test [9] it was 0%; in test [10], 22%; in [11], 0%; in [12] it was 0%. In addition, the “%Inh” value in test [13], in test [14], in [15], in test [16], in test [17] and in test [18] was 0% each time. The “%Inh” value in test [19] and in test [20] was 0% in each case.

With `O=C1NC(=O)C(c2ccccc2)=C1Nc1cccc(O)c1` [SB-390534], the “%Inh” value in [1] was determined as 37%; in test [2] it was 17%; in test [3] it was 21%; in test [4], 0%; in [5], 0%; in test [6] it was 0%. Further, the “%Inh” value worked out at 16% in test [7]; 0% in test [8]; 16% in test [9]; 30% in test [10]; 13% in test [11]; 0% in test [12]. Also, the “%Inh” value in test [13] turned out to be 0%; in test [14], 14%; in test [15], 0%; in [16] it was 3%; in test [17] it was 100%; in [18], 0%. Moreover, the “%Inh” value in test [19] and in test [20] was 0% in each case.

For the molecule `COc1ccc(-c2coc3ccc(-c4nnc(SCc5cccc(C#N)c5)o4)cc23)cc1`, the “%Inh” value in test [1] was determined as 6%; in test [2] it was 20%; in test [3], 49%; in test [4] it was 7%; in test [5], 0%; in test [6], 0%. Also, the “%Inh” value in [7] was found to be 0%; in [8] it was 0%; in test [9], 5%; in test [10], 7%; in test [11] it was 3%; in test [12], 0%. Also, the “%Inh” value in test [13] is 16%; in test [14], 0%; in test [15], 0%; in test [16] it was 2%; in [17], 5%; in test [18], 0%. Further, the “%Inh” value in test [19] came to 0%; in [20] it was 18%.

Consider `Cl.c1ccc(Cn2cnc3cc(Nc4ncnc5ccccc45)ccc32)cc1` [GW272142], for which the “%Inh” value in test [1] worked out at 1%; in [2], 10%; in [3] it was 0%; in test [4], 9%; in test [5] it was 4%; in [6] it was 15%. The “%Inh” value in test [7] was 0%; in test [8] it was 0%; in test [9], 0%; in test [10], 0%; in test [11], 0%; in test [12] it was 16%. Also, the “%Inh” value in [13] was found to be 0%; in test [14] it was 0%; in [15] it was 7%; in test [16], 14%; in test [17], 0%; in test [18], 0%. In addition, the entries for the “%Inh” value in [19] and in test [20] were 26% and 0%, respectively.

Take `COc1ccc(-c2cc3c(C)nc(N)nc3n([C@H]3CC[C@H](OCCO)CC3)c2=O)cn1`: the “%Inh” value in test [1] was determined as 0%; in test [2] it was 0%; in test [3], 25%; in test [4], 11%; in test [5], 0%; in test [6] it was 22%. The “%Inh” value in [7] worked out at 0%; in test [8], 0%; in [9], 0%; in [10], 19%; in test [11], 0%; in [12], 0%. Also, the “%Inh” value in [13] is listed as 22%; in test [14], 0%; in test [15], 0%; in test [16], 0%; in [17], 21%; in test [18], 0%. The “%Inh” value in test [19] and in test [20] was 0% each time.

In the case of `CN1C(=O)C(Nc2cc(Cl)c(O)c(Cl)c2)=C(c2ccc(Cl)cc2)C1=O` [SB-404321], the “%Inh” value in test [1] was 0%; in [2], 0%; in test [3], 8%; in test [4] it was 0%; in test [5], 0%; in test [6], 0%. The “%Inh” value was 0% in test [7]; 0% in [8]; 0% in test [9]; 16% in test [10]; 0% in [11]; 7% in [12]. The “%Inh” value in test [13] is listed as 0%; in test [14], 0%; in test [15], 0%; in test [16], 30%; in test [17] it was 0%; in test [18], 0%. For the same molecule, the “%Inh” value in test [19] and in test [20] was 0% each time.

On to `CCC(=O)c1c(-c2ccccc2)c2cc(Cl)ccc2c(=O)n1Cc1ccc(C(=O)O)cc1`, for which the “%Inh” value came to 0% in [1]; 0% in [2]; 3% in [3]; 0% in test [4]; 0% in test [5]; 0% in test [6]. Also, the “%Inh” value in test [7] turned out to be 0%; in test [8], 0%; in test [9], 0%; in test [10], 22%; in test [11] it was 0%; in test [12], 0%. The “%Inh” value in [13], in [14], in test [15], in [16], in [17] and in test [18] was 0% in each case. Also, the “%Inh” value in [19] and in test [20] was 0% each time.

Take `Cc1ccc(Oc2ccc(Nc3ncnc4cc[nH]c34)cc2C)cn1`: the “%Inh” value in [1] came to 38%; in test [2], 9%; in [3], 28%; in test [4], 8%; in test [5] it was 0%; in test [6], 0%. In addition, the “%Inh” value worked out at 0% in test [7]; 0% in [8]; 2% in test [9]; 20% in [10]; 3% in test [11]; 0% in [12]. Also, the “%Inh” value in test [13] is 17%; in test [14] it was 10%; in test [15], 5%; in test [16], 0%; in test [17], 58%; in [18], 0%. The “%Inh” value in test [19] was 0%; in [20], 37%.
